For five compounds, fraction fluorescence in grains and inhibition results are on record in PubChem BioAssay AID853 (Columbia University Molecular Screening Center, 2007).

The structures appear in SMILES notation. The whole screen tested about 47,000 compounds, of which about 200 (0.43%) were called active. Another 1% or so got no clear call; they are omitted.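 How the source made its calls: active means inhibition of aggregate fluorescence above about 70%, also judged a hit by eye on the cell image (limit read from the data, passing the limit was not always enough); inconclusive means no rule stated for this call; inactive means not judged a hit on image review.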 The entries come from a sample that favours actives as a whole.

This assay in a line: clearance of mutant huntingtin inclusions, primary screen, imaging, HeLa Exon1htt(103Q)mCFP, confocal imaging (AID 853).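 Further: cells exposed to compound for three days before fixation.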 To be noted: aggregate imaging, at 1.5 µM; fraction fluorescence in grains: measured here: aggregate grain fluorescence fraction, stronger effect = lower value; inhibition: stronger effect = higher value.
Regarding `N#Cc1ccc(Cn2cc(C(=O)c3ccco3)c3ccccc32)cc1`, the fraction fluorescence in grains is 6.7 and the inhibition is 83.1% (active).

As for `CC(C)c1ccc(OCC(=O)N2CCN(C)CC2)c(Br)c1`, the fraction fluorescence in grains turned out to be 48.9 and the inhibition is -31% (inactive).

In the case of `COc1ccc(CCn2c(O)c(C=NC3CC3)c(=O)[nH]c2=O)cc1OC`, the fraction fluorescence in grains came out at 56 and the inhibition was -52.1% (inactive).

For the compound `c1cc2c(cc1CCNC1CCCCCC1)OCO2`, the fraction fluorescence in grains stood at 16.3 and the inhibition is 11.1% (inactive).

Turning to `CCN1CCN(C(=O)Cc2coc3cc(C)cc(C)c23)CC1`, the fraction fluorescence in grains was 24 and the inhibition was -20.7% (inactive).
